Pf Dd2 inh = qHTS Primary assay for Inhibitors of Plasmodium falciparum Dd2 growth in vitro. P. falciparum Dd2 growth, SYBR Green, 72 h. Potency, µM (series often up to 28.9 µM), for inactives: top-dose activity, negative = inhibition, hits mostly inhibitors. hit rate 4.3% among 120,000. AID 1347417, 2020; active means well fitted inhibition curve with a large enough effect;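 further: plate controls were DMSO vehicle for no effect and reference drug for full effect; nearly all actives have a fitted effect of over 65% in size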
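Readout: SYBR Green fluorescence, 485 nm excitation, 535 nm emission, after ~16 h lysis at 37C. Before that, Dd2-infected red cells (2.5% hematocrit) grew 72 h with compound, 29 uM top final concentration.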
An asterisk follows results filed as active; [ ] = another dose, or the depositor's remark. The entries come from a sample that favours hits as a whole. Potency means the concentration at half of the fitted maximal effect.

For CCN(CC)C(=O)N1CCCC1c1noc(COc2ccc(F)cc2)n1 (stereo not drawn) the results were Pf Dd2 inh -22%.
For Cc1ccc(CCNC(=O)c2ccc3c(c2)N(Cc2cccc(C)c2)C(=O)c2ccccc2S3(=O)=O)cc1 the results were Pf Dd2 inh -2%.
`CCN(CC)S(=O)(=O)c1ccc(NC(=O)Cn2ncc3c([nH]c4ccccc43)c2=O)cc1` gave Pf Dd2 inh 45%.
For CCn1cc(CN2CCC([C@@H]3CNC[C@H]3CO)CC2)c(C)n1 the results were Pf Dd2 inh 55%.
CCc1c(C)c2ccc(O)c(CN3CCN(c4ccccc4)CC3)c2oc1=O was read as Pf Dd2 inh 1.3µM*.
C[C@H](O)c1onc(-c2ccc(Cl)cc2)c1C(=O)NC1CCC1 was read as Pf Dd2 inh -16%[44.1 µM].
`Cc1cc(C[C@@H]2COC[C@@H]2NC(=O)c2cc(=O)n(-c3ccccc3)[nH]2)on1` gave Pf Dd2 inh inactive.
`O=C1CO[C@H]2CCN(Cc3ccccc3)CC[C@@H]2N1CCc1cccnc1` gave Pf Dd2 inh -11%[44.1 µM].
O=C(CC(c1ccccc1)c1ccccc1F)NCc1cccnc1 (stereo not drawn) was read as Pf Dd2 inh -10%.
`COc1ccc2cc(C3CN(c4ncnc(C)c4C)CCO3)ccc2c1` (stereo not drawn) gave Pf Dd2 inh -9%.
Screening CCC(=O)N1CCN(c2nc3c(s2)CC(C(=O)O)CC3)CC1 (stereo not drawn) returned Pf Dd2 inh -21%.
For O=C(Nc1cccc(-c2ccc(N3CCCC3)nn2)c1)Nc1c(F)cccc1F the results were Pf Dd2 inh -30%.
Screening CC1=C[C@@H](CNC(=O)Cn2cnnn2)[C@H](C(C)C)C[C@H]1Cc1nc2ccccc2[nH]1 returned Pf Dd2 inh inactive.
COc1ccc(-c2cc(C(=O)NC3CCNCC3)c3c(C)nn(-c4ccccc4)c3n2)cc1 was read as Pf Dd2 inh 11µM*.
Cc1nnc2n1CCC(N(C)C(=O)Cc1ccccc1F)CC2 (stereo not drawn) was read as Pf Dd2 inh 20%.
`CNc1ncccc1C(=O)N1CCCN(Cc2ccc(F)cc2)C(C(C)C)C1` (stereo not drawn) gave Pf Dd2 inh inactive.
CC1CCCN(Cc2nc3c(c(=O)n(C)c(=O)n3C)n2Cc2ccc(Cl)cc2)C1 (stereo not drawn) was read as Pf Dd2 inh 22%.
Screening CCOc1ccc(C(=O)Nc2ccc3nc(SCC(=O)N(C)c4ccccc4)sc3c2)cc1 returned Pf Dd2 inh 8.9µM*.
For COc1ccc(NC(=O)COc2ccc(-c3nnc4n3CCCC4)cc2)cc1OC the results were Pf Dd2 inh 8.9µM*.
`NCC(=O)N1CCCC(N2CCN(c3cccc(C(F)(F)F)c3)CC2)C1` (stereo not drawn) gave Pf Dd2 inh -18%.
For O=C1Nc2ccccc2C12CN([S+](=O)([O-])c1ccccc1)C2 the results were Pf Dd2 inh -9%.
`COCc1nncn1C1CCN(S(=O)(=O)c2ccc(OC)cc2)CC1` gave Pf Dd2 inh -24%.
For Cc1noc(C)c1S(=O)(=O)N1CCN(C(=O)N2CC3CC(C2)[C@H]2CCCC(=O)N2C3)CC1 (stereo partly drawn) the results were Pf Dd2 inh 6%.
For O=C(c1ccc2c(c1)N(Cc1ccccc1F)C(=O)c1ccccc1S2=O)N1CCC(Cc2ccccc2)CC1 (stereo not drawn) the results were Pf Dd2 inh -3%.
`Cc1c(CNC2CCCCC2)c(C(=O)O)c(C)n1Cc1ccc(Cl)cc1` gave Pf Dd2 inh -25%.
CCC(=O)N1CCc2cc(Br)cc(S(=O)(=O)CCC(=O)Nc3ccc(C)c(F)c3)c21 was read as Pf Dd2 inh 5µM*.
`Cc1ccc(-c2cc3c(=O)n(CCNC(=O)c4cccc(Cl)c4)ccn3n2)cc1C` gave Pf Dd2 inh -3%.
COCCOc1ccc2c(n1)CCN(C(=O)CC1CCCCC1)C2 was read as Pf Dd2 inh -1%.
`CC1CCN(S(=O)(=O)c2ccc3c(c2)oc(=O)n3CC(=O)NCc2ccc(F)cc2)CC1` gave Pf Dd2 inh 5.6µM*.
`Cc1cccc(OC[C@H]2C[C@@H](N(C)C)[C@H](O)[C@@H]2O)n1` gave Pf Dd2 inh -13%[44.1 µM].
Screening CCCc1noc(-c2cccn3c(CNC(=O)Cc4ccc(Cl)cc4)nnc23)n1 returned Pf Dd2 inh -1%.
For CNC(=O)[C@@H]1CN(C(=O)c2cc3ccccc3[nH]2)C[C@H]1c1nc(C)no1 the results were Pf Dd2 inh inactive.
CCCCNc1cc(N2CCN(C3CCCCC3)CC2)c2noc3c2c1C(=O)c1ccccc1-3 was read as Pf Dd2 inh 2.5µM*.
`O=C(Nc1ccc(-c2nnc3n2CCCC3)cc1)c1cccc(Cl)c1` gave Pf Dd2 inh -78%.
`COc1ccc(C)cc1NC(=O)C(=O)NCC1(c2ccccc2)CCCC1` gave Pf Dd2 inh 15%.
Screening COC(=O)CC1Oc2ccccc2-n2cc(-c3ccc(Cl)cc3)nc21 (stereo not drawn) returned Pf Dd2 inh 3.5µM*.
`CCC(=O)Nc1ccc2nc(SCCOc3ccccc3)sc2c1` gave Pf Dd2 inh inactive.
`CN(C)c1cccc(C(=O)Nc2nc3ccc(S(=O)(=O)N4CCCC4)cc3s2)c1` gave Pf Dd2 inh 13µM*.
COc1cc(NC(=O)[C@H]2CCC[C@H]2NC(=O)c2cnc(C)cn2)cc(OC)c1OC was read as Pf Dd2 inh -14%.
For Cc1ccc(C)c(CSc2ccc3nnc(CCNS(=O)(=O)c4ccccc4)n3n2)c1 the results were Pf Dd2 inh -4%.
For O=C(CSc1nc(=O)[nH]c2c1CCC2)NCc1ccccc1 the results were Pf Dd2 inh 10%.
Screening CSc1nccc(-c2cc(NCc3cccnc3)nc3[nH]ccc23)n1 returned Pf Dd2 inh 10µM*.
`CCN1c2cc(C(=O)Nc3ccc(OC)c(OC)c3)ccc2C(=O)N2CCCCCC21` (stereo not drawn) gave Pf Dd2 inh inactive.
`COC[C@H]1CCCN1Cc1nc(C2(O)CCN(Cc3ccc(F)cc3)CC2)cs1` gave Pf Dd2 inh 7.9µM*.
For CC(=O)N1CCC2(CC1)CN(C(=O)c1ccc3[nH]ccc3c1)Cc1ccccc1O2 the results were Pf Dd2 inh 10µM*.
CN(C)C(=O)C1CN(C(=O)c2ccc(C#N)cc2)CC12CCOCC2 (stereo not drawn) was read as Pf Dd2 inh 16%.
COc1ccc(CN2CCc3nc(C(=O)NCc4cccc(F)c4)oc3CC2)cc1 was read as Pf Dd2 inh -3%[44.1 µM].
`COc1ccc(C(=O)N2CC(Oc3ccc(-c4nc(-c5ccccc5)no4)cc3)C2)cc1` gave Pf Dd2 inh 48%[5.79 µM].
`O=Cc1ccc(N2CCN(C(=O)c3ccc4c(c3)OCO4)CC2=O)cc1` gave Pf Dd2 inh 10%.
For CN(C)c1ccc(-c2nnc([C@H]3CCN(C(=O)CCC(=O)O)C3)o2)cc1 the results were Pf Dd2 inh -29%[44.1 µM].
COc1ccccc1Cc1nc2ccccc2[nH]c1=O was read as Pf Dd2 inh 45%.
For Cc1ccc(S(=O)(=O)N[C@H]2CC(C)(C)[C@@H]3C[C@@](C)(O)CC[C@]23CCC(=O)NCCc2c[nH]c3ccccc23)cc1 the results were Pf Dd2 inh -15%.
CN1C(=O)CCC2(CNC(=O)c3cccnc3)CCCC=C12 (stereo not drawn) was read as Pf Dd2 inh 18%.

Assay outcomes from PubChem.
